These results are taken from PubChem BioAssay (NCI).

Compounds without any hit were thinned out: in the full panel of roughly 83,000, 20% have a hit.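 The test compound was applied at a single concentration to cells in 96-well plates for 48 hours, and percent growth was recorded.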 Active and inactive are the calls of the source. The calls were made as follows: active = growth percent below 10; inactive = the rest.

The test system of the assay is T-47D breast. Kind of assay: NCI-60 one-dose screen, 48 h (100 = growth as untreated, 0 = no growth, -100 = all killed). The conditions noted are these: 10 µM unless noted.
Consider `O=[N+]([O-])c1cc([N+](=O)[O-])c(NN=C(c2ccc(O)cc2)c2ccc(O)cc2)cc1Cl`, for which the growth was -50.4% (active).

Turning to `Cc1cc(SC#N)ncn1`, the growth was 104% (inactive).

As to `O=C(N/N=C/c1c(Cl)cccc1Cl)c1cccc(Nc2ccnc(C(F)(F)F)c2)c1`, the growth is 37% (inactive).

As for `O=[N+]([O-])c1cc([N+](=O)[O-])c(C(F)(F)F)cc1NN=C(c1ccc(O)cc1)c1ccc(O)cc1`, the growth is -6.47% (active).

With `N/C(=N\c1nc2ccccc2[nH]1)NC(=O)Cc1cccc2ccccc12`, the growth was 71.4% (inactive).

As to `CCN(CC)CCCC(C)Nc1ccnc2cc(Cl)c(SCc3ccccc3)cc12` (centres undefined), the growth is -58.3% (active).

Consider `O=C(Oc1ccc(Cl)cc1[N+](=O)[O-])Oc1ccc(Cl)cc1[N+](=O)[O-]`, for which the growth is 115% (inactive).

On to `C[C@@H](NC(=O)[C@@H](CC(=O)N1CCC(N2CCCCC2)CC1)N1C(=O)[C@@H](N2C(=O)OC[C@@H]2c2ccccc2)[C@H]1/C=C/c1cccc(Cl)c1)c1ccccc1`, for which the growth was 29.9% (inactive).

For `COc1ccc2c3ccnc(C(F)(F)F)c3n(CCCCN)c2c1`, the growth was 52.1% (inactive).

As for `CCOC(=O)c1c[nH]c2cc(OCC3CC3)c(OCC3CC3)cc2c1=O`, the growth is 109% (inactive).

Consider `COc1ccc(-c2nc3ccccn3c2/C=C/C(=O)c2cc(OC)c(OC)c(OC)c2)cc1OC`, for which the growth is 2.52% (active).

As to `NC(=S)Cc1ccccc1`, the growth is 101% (inactive).

Consider `CC(C)C1=NOC(=O)C1=Cc1cn(-c2ccccc2)nc1-c1cccc([N+](=O)[O-])c1`, for which the growth was 84.5% (inactive).

For the compound `O=c1c2c3c(sc2n2cnnc2n1Cc1ccccc1)CCCC3`, the growth was 38.4% (inactive).
